As usually defined, the inhibition is the drop in the measured response relative to a control, in per cent.

The nature of assay [1]: compounds altering circadian rhythm period length – cell-based, LOPAC library, luminescence reporter (AID 2774; call rule not given here;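 further: values are relative to mean of DMSO wells on each plate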). As to conditions: circadian reporter cells, at 7 µM, actives lie on both sides.
Assay [2] can be described thus: compounds altering viability of human ES cells (AID 493140; call rule not given here;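 further: cells exposed to compounds for four days before counting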). As to conditions: human embryonic stem cell survival screen; stronger effect = higher value.
Assay [3] deals with Hepatitis C virus NS3 helicase. In words: blockers of NS3h binding to ssDNA – biochemical, fluorescence polarization, LOPAC1280 library, primary screen (AID 687035; in the data active means inhibition above about 37%). As to conditions: Purified HCV NS3 helicase, Cy5-dT15 ssDNA binding fluorescence polarization; stronger effect = higher value; concentration not given here. (In general: In fluorescence polarisation assays a small probe gives low polarisation when free and higher when bound to something large.)

Assay [4] is described as follows: compounds altering Cy5-DNA-NS3h complex signal – biochemical, LOPAC1280, artefact control for HCV NS3 helicase inhibitor project (AID 687037; call rule not given here). As to conditions: Cy5-DNA-NS3h complex fluorescence interference counterscreen. Background: Counterscreens check selectivity or assay interference.
Assay [5] can be described thus: blockers of cellular phospholipid synthesis – cell-based, LOPAC library, screen 4, primary screen (AID 1347384; call rule not given here). To be noted: animal cells, phospholipid biosynthesis inhibition screen; at 10 µM.
The target in assay [6] is Mitogen-activated protein kinase 7 (Homo sapiens) (UniProt Q13164). The assay can be described thus: Gal4-ERK5 driven luciferase induction – cell-based, HTS, primary screen (AID 1508626).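 Further: luciferase driven by Gal4-ERK5 fusion binding five Gal4 sites before minimal TATA.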 As to conditions: HeLa Gal4-ERK5 transactivation, 18 h, at 5 µM, stronger effect = higher value.
Assay [7] in a line: viability loss in pontine glioma line – cell-based, JHH-DIPG-1, MIPE4.0, CellTiter-Glo, qHTS, dose response (AID 1347062; cut-off not given, nearly all actives have AC50 up to about 27 µM). As to conditions: JHH-DIPG-1 viability, CellTiter-Glo ATP luminescence. (In ATP-based viability assays light output follows the ATP content of the culture.)
Assay [8] is described as follows: viability loss in pontine glioma line – cell-based, SU-DIPG-IV, MIPE4.0, CellTiter-Glo, qHTS, dose response (AID 1347063; cut-off not given, nearly all actives have AC50 up to about 30 µM;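 further: compound exposure lasted 48 hours before the viability readout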). To be noted: CellTiter-Glo ATP luminescence.
A short description of assay [9]: viability loss in pontine glioma line – cell-based, SU-DIPG-XIII, MIPE5.0, CellTiter-Glo, qHTS, dose response (AID 1347064; cut-off not given, nearly all actives have AC50 up to about 23 µM). To be noted: CellTiter-Glo ATP luminescence.
Assay [10] is described as follows: JHH-DIPG-1 glioma cell viability, MIPE5.0 library, CellTiter-Glo luminescence, qHTS (AID 1347067; cut-off not given, nearly all actives have AC50 up to about 26 µM;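 further: cells exposed to compound for 48 hours before readout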). As to conditions: JHH-DIPG-1 glioma viability, CellTiter-Glo ATP luminescence.
Assay [11] in a line: growth inhibition, single agent or in combination, cell-based, chromothripsis tumors, cisplatin or BGB combos (AID 1671449; in the data active means inhibition above about 80%;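 further: cells exposed for 96 hours; 0% = vehicle DMSO and 100% = killing by high DMSO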). As to conditions: LFS_MB_P medulloblastoma cells.
Assay [12] is described as follows: growth inhibition, single agent and combos, cell-based, chromothripsis tumors, cisplatin or BGB combos (AID 1671450; in the data active means inhibition above about 80%;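 further: cells exposed to compound for four days; 0% = vehicle DMSO and 100% = cell killing by high DMSO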). As to conditions: HDN33 neuroblastoma cells, stronger effect = higher value.
Assay [13] in a line: growth inhibition, single agents and combos, ICB984, cell-based, cisplatin or BGB combos, synergistic combos for chromothripsis tumors (AID 1671451; call rule not given here;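 further: cells exposed for 96 hours before readout; 0% = vehicle DMSO and 100% = killing by high DMSO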). To be noted: ICB984 medulloblastoma cells, drug combinations, stronger effect = higher value.
Assay [14] is described as follows: growth inhibition, single agents and combos, HTB85, cell-based, BGB or cisplatin IC20 combos, synergistic combos for chromothripsis tumors (AID 1671453; in the data active means inhibition above about 80%;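 further: cells exposed for 96 hours before readout; 0% = vehicle DMSO and 100% = high DMSO killing control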). As to conditions: HTB85 osteosarcoma cells, drug combinations, stronger effect = higher value.
A short description of assay [15]: growth inhibition, MDA-MB-436, cell-based, BGB or cisplatin combos, synergistic combos for chromothripsis tumors (AID 1671458; call rule not given here;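 further: cells exposed for 96 hours; 0% = vehicle DMSO and 100% = killing by high DMSO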). As to conditions: MDA-MB-436 breast carcinoma growth inhibition, drug combinations, stronger effect = higher value.
Assay [16] is described as follows: BT084 cell growth, single and combined drugs, ICGC_MB145, cisplatin and BGB IC40 combos (AID 1671461; in the data active means inhibition above about 80%;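 further: cells exposed to drugs for 96 hours; 0% = vehicle DMSO and 100% = high DMSO full killing control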). As to conditions: BT084 medulloblastoma cells, drug combinations, stronger effect = higher value.
Assay [17] is described as follows: RCMB18 cell growth, single agent and combined, cisplatin and BGB IC40 combos (AID 1671462; in the data active means inhibition above about 80%;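 further: cells exposed to compound for four days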). To be noted: RCMB18 medulloblastoma cells, stronger effect = higher value.
The nature of assay [18]: CRL1545 cell growth, single agent and combined, cisplatin and BGB IC20 combos (AID 1671464; in the data active means inhibition above about 80%;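 further: cells exposed to compound for 96 hours before readout; 0% = vehicle DMSO and 100% = high DMSO killing control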). As to conditions: CRL1545 osteosarcoma cells, stronger effect = higher value.
The mark [19] stands for this setting: measured here: with BGB IC20 combination, at 0.5 µM.
The mark [20] stands for this setting: measured here: with cisplatin IC20 combination, at 0.5 µM.

Inconclusive results are not listed. Active and inactive are the calls of the source.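 How the source made its calls, unless noted: active means luciferase signal above three times the same-plate solvent-only control wells; inactive means the rest.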

Sequence of Mitogen-activated protein kinase 7 (Homo sapiens) (Q13164 whole entry, looked up, the tested form may be a part): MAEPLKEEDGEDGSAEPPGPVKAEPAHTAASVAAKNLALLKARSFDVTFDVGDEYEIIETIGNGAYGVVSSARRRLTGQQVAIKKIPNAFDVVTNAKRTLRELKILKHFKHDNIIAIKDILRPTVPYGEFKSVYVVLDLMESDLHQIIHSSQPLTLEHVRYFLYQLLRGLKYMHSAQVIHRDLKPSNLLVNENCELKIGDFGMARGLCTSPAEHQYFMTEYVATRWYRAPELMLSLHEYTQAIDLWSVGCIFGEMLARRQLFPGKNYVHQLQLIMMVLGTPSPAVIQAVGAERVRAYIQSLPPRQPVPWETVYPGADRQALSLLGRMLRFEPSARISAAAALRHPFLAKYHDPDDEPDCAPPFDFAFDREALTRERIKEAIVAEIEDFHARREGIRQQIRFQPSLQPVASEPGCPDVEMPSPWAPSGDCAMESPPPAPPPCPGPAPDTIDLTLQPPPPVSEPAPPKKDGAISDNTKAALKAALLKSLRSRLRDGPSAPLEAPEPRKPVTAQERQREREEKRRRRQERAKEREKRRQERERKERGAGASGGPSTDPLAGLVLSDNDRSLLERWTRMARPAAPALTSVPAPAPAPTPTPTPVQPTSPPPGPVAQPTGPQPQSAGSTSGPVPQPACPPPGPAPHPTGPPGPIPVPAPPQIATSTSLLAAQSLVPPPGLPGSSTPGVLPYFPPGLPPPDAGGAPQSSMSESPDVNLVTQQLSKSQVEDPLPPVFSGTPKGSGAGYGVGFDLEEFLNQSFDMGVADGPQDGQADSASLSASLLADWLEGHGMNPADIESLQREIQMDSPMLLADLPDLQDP

`C[N+](C)(C)CCCCCCCCCC[N+](C)(C)C`: the period change in assay [1] was 0.03 h (inactive). Besides, in assay [2], the survival was 4 (inactive). Further, the inhibition in [3] is 2% (inactive). The fluorescence ratio (interference) in [4] was 1 (inactive). Moreover, in assay [5], the result was inactive. Besides, the luciferase signal in assay [6] is 60 AU (inactive).

As to `CNCc1ccccc1`, the luciferase signal in [6] is 56 AU (inactive).

As for `OCCc1ccccc1`, in [6], the luciferase signal was 108 AU (inactive).

Take `O=C1OC2(c3ccc(O)cc3Oc3cc(O)ccc32)c2ccccc21`: the luciferase signal in assay [6] is 52 AU (inactive).

For `CC(C)CCCC(C)N` (configuration not stated), the luciferase signal in assay [6] is 56 AU (inactive).

For `OC1C(O)C(O)C(O)C(O)C1O` (configuration not stated), the luciferase signal in assay [6] was 40 AU (inactive).

On to `CC1=C(C/C=C(\C)CCC[C@H](C)CCC[C@H](C)CCCC(C)C)C(=O)c2ccccc2C1=O`, for which the luciferase signal in [6] is 156 AU (inactive).

In the case of `CC[C@@H](CO)NCCN[C@@H](CC)CO`, the luciferase signal in assay [6] was 40 AU (inactive).

`NC(=O)C1(N2CCCCC2)CCN(CCCC(=O)c2ccc(F)cc2)CC1`: the luciferase signal in assay [6] was 52 AU (inactive).

Regarding `COc1cc(C(=O)NCCCCCC(=O)O)cc(OC)c1OC`, the luciferase signal in assay [6] is 36 AU (inactive).

Turning to `CC1(C)[C@@H]2CC[C@@]1(C)C(=O)C2`, the luciferase signal in [6] is 52 AU (inactive).

On to `NCCNCCNCCN`, for which the luciferase signal in assay [6] was 64 AU (inactive).

Take `Nc1ncn([C@H]2C[C@H](O)[C@@H](CO)O2)c(=O)n1`: the result in assay [7], in [8], in assay [9] and in [10] was inactive. The inhibition in assay [11] (at 0.5 µM, stronger effect = higher value) is 6.06% (inactive); in assay [11] (measured here: combination with BGB IC20, at 0.005 µM), -1.4%; in assay [11] (measured here: combination with BGB IC40, at 0.005 µM), -3.75%; in assay [11] (measured here: combination with BGB IC40, at 0.05 µM) it was -40.3%; in assay [11] (measured here: combination with cisplatin, at 0.5 µM, stronger effect = higher value), 19.6%; in assay [11] (measured here: combination with cisplatin, at 5 µM, stronger effect = higher value), 18%. In addition, the inhibition in assay [12] (BGB combo, at 5 µM) is 50.3%; in [12] (at 0.5 µM), 24.3% (inactive); in [12] (cisplatin combo, at 5 µM), 54.4%; in assay [12] (setting [19]), 30.2%; in assay [12] (setting [20]), 11.6%; in assay [12] (single agent, at 5 µM), 52.1%. For the same compound, the inhibition in [13] (BGB IC20 combo, at 0.005 µM) was -3.18%; in [13] (BGB IC40 combo, at 0.005 µM), -34%; in assay [13] (BGB IC40 combo, at 0.05 µM) it was -19.3%; in assay [13] (at 0.5 µM), -18% (inactive); in assay [13] (cisplatin combo, at 0.05 µM), -23.6%; in assay [13] (cisplatin combo, at 0.5 µM), -14.1%. For the same compound, the inhibition in assay [13] (cisplatin combo, at 5 µM) is -50.9%; in [13] (measured here: 5 uM single agent, at 5 µM) it was -6.92%; in [14] (at 0.5 µM), 3.38% (inactive); in assay [14] (measured here: with BGB IC20, at 0.5 µM), 2.59%; in assay [14] (measured here: with BGB IC20, at 5 µM), 19.3%; in assay [14] (measured here: with cisplatin IC20, at 0.5 µM) it was -6.21%. The inhibition in assay [14] (measured here: with cisplatin IC20, at 5 µM) is 27.4%; in assay [14] (single agent, at 5 µM), 40.2%; in [15] (at 0.5 µM), 17.4% (inactive); in assay [15] (measured here: BGB combination, at 0.5 µM) it was 28.5%; in assay [15] (measured here: BGB combination, at 5 µM), 26.2%; in [15] (measured here: cisplatin combination, at 0.5 µM), 6.25%. In addition, the inhibition in assay [15] (measured here: cisplatin combination, at 5 µM) is 4.64%; in [16] (at 0.5 µM) it was -3.99% (inactive); in [16] (cisplatin combination, at 0.5 µM), -10.2%; in [16] (cisplatin combination, at 5 µM) it was 16.2%; in [16] (measured here: BGB IC40 combination 0.05 uM, at 0.05 µM), -0.777%; in [16] (single agent, at 5 µM), -11.6%. Further, the inhibition in [17] (at 0.5 µM) is -2.53% (inactive); in assay [17] (cisplatin combo, at 5 µM), -31%; in [17] (measured here: BGB IC40 combination, at 0.05 µM) it was 7.83%; in assay [17] (measured here: combination with cisplatin, at 0.5 µM), -5.57%; in assay [17] (single agent, at 5 µM), 7.32%; in assay [18] (at 0.5 µM) it was -20.4% (inactive). In addition, the inhibition in assay [18] (setting [19]) was -0.059%; in assay [18] (setting [20]) it was -32.7%; in assay [18] (single agent, at 0.05 µM), -13.4%; in [18] (single agent, at 5 µM), 5.37%.

These data come from PubChem BioAssay.
